ERa SRC1 pot: ER-alpha (human) coactivator binding potentiation; coactivator binding (% of control), % at 25.6 µM; P03372; TR-FRET ERalpha-LBD/SRC-Cy5 coactivator binding, 2 h; 100 = basal binding, no effect; hit rate 1.3% among 86,000; in the data active means activity above about 200%;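 further: binding measured in presence of low estradiol as agonist stimulus; 0% = peptide alone without receptor and 100% = receptor with peptide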
ERb SRC1 inh: blocks coactivator binding to human estrogen receptor beta. inhibition, % at 25.6 µM. AID 633. hit rate 1.3% among 86,000. Q92731. TR-FRET ER-beta LBD / SRC1-Cy5 peptide binding; receptor agonist-loaded with 1 µM estradiol;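 active means compounds whose percent inhibition of the receptor-coactivator binding signal exceeds about 50% in the single-dose screen, limit read from the data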;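 further: 0% = receptor plus peptide wells without compound and 100% = peptide-only wells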
ERa SRC1 inh: blocks coactivator binding to human estrogen receptor alpha. hit rate 1.7% among 86,000. inhibition, % at 25.6 µM. TR-FRET ER-alpha LBD / SRC-1 peptide, estradiol-bound; in the data active means inhibition above about 50%;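 further: 0% = receptor plus peptide control and 100% = peptide only without receptor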
EphB4 antag: antagonists of human EphB4-ephrin-B2 interaction; P54760; EphB4 LBD / TNYL-RAW-Alexa532 peptide, fluorescence polarization; inhibition, % at 7 µM; hit rate 0.15% among 97,000;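 active means inhibition above the screen-wide mean inhibition plus 3 SD, cut at about 15% in these data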;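 further: 0% = DMSO wells and 100% = excess unlabeled TNYL-RAW peptide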
The depositor's hits bear a star; / = no result shown; [ ] = another dose, or the depositor's remark. Rows were chosen to be rich in hits. Some 2.8% of all compounds tested hit in one or more screens of this group.

SMILES	ERa SRC1 pot	ERb SRC1 inh	ERa SRC1 inh	EphB4 antag
COc1ccc(Cl)cc1S(=O)(=O)N1CCN(C(=O)c2cc(OC)c(OC)c(OC)c2)CC1	102	-1	-6	-1
COc1ccccc1C(=O)Nc1nc(-c2cccs2)c(NC(C)=O)s1	72	35	66*	-3
CC(C)(C)OC(=O)N1CCN(c2ccc(NC(=O)Cn3nnc(-c4ccccc4)n3)cc2)CC1	44	50*	31	-3
O=C(Nc1ccc(N2CCOCC2)cc1)C1CCCN(S(=O)(=O)c2cccc(C(F)(F)F)c2)C1 (stereo not given)	104	85*[fluorescence artefact?]	-4	-12
CCCNS(=O)(=O)c1ccc(OCC(=O)N2CCOCC2)cc1	104	-28	-24	-1
CC(C)(C)Nc1cccccc1=O	102	9	-4	6
COc1cc(C(=O)OCC(=O)NCc2ccco2)cc(OC)c1OC	82	-5	-10	4
CCn1cc(C(=O)N2CCn3c(nc4ccccc43)C2)c(=O)c2ccc(C)nc21	101	0	-2	-5
C=CCOc1ccccc1/C=c1\sc2nc(-c3oc4ccccc4c3C)nn2c1=O	97	-17	-16	0
COCC(C)n1c(C)cc(C(=O)COC(=O)c2c(NC(C)=O)sc(C)c2C)c1C (stereo not given)	542*[fluorescence artefact?]	31	23	/
COc1ccc(CCNC(=O)C(=O)N2CCCCC2)cc1OC	102	6	18	-10
COc1ccc(C(=O)NCCn2ccc3ccccc32)c(OC)c1	100	0	-14	-3
Cc1cccc(OCc2nnc(SCc3cc(=O)n4cc(Br)ccc4n3)o2)c1	203*	17	0	/
O=C(COC(=O)CCCSc1nc2ccccc2[nH]1)NC(=O)NC1CCCC1	97	9	1	5
Cc1ccc2oc(-c3ccc(NC(=O)c4cccnc4)cc3)nc2c1	248*	31	2	-4
O=C(CSc1nc2ccccc2o1)NC(=O)NCc1ccco1	96	32	30	0
O=C(Nc1ccc(-c2nc3ccc(NC(=O)c4cccs4)cc3[nH]2)cc1)c1cccs1	108	55*	91*[fluorescence artefact?]	2
Cc1ccc(S(=O)(=O)Cc2ccc(C(=O)N3CCc4ccccc4C3)o2)cc1	50	76*	78*[fluorescence artefact?]	1
COc1cc(N2CCCC2)c(OC)cc1/C=c1/sc2nc3ccccc3n2c1=O	19	74*[fluorescence artefact?]	97*[fluorescence artefact?]	-16
Cc1ccc(-c2nc3ccccc3c(C(=O)NCc3cccs3)c2C)cc1	/	/	/	-3
Cc1cccc(NC(=O)CSc2nnc(-c3ccco3)c(-c3ccco3)n2)c1C	32	77*[fluorescence artefact?]	74*[fluorescence artefact?]	10
Cc1ccc2cc3cc(C(=O)NCc4ccco4)oc3nc2c1	140	37	53*[fluorescence artefact?]	-5
O=C(NCCc1ccccc1)c1ccc(=O)oc1	120	1	-18	-3
Cc1cc2ccccc2n1CCNC(=O)c1ccc(S(=O)(=O)N2CCCCC2)cc1	348*[fluorescence artefact?]	26	14	3
Cc1ccc(SCC(=O)N(Cc2nc(-c3ccccc3)no2)C(C)C)cc1	133	-5	-6	-5
SMILES	ERa SRC1 pot	ERb SRC1 inh	ERa SRC1 inh	EphB4 antag
COCCCNC(=O)c1c(NC(=O)c2cccs2)sc2c1CCCC2	331*[fluorescence artefact?]	12	5	0
CCc1ccc(C(=O)Cn2ncc(Cl)c(Cl)c2=O)cc1	58	52*	3	-4
CCn1c(=O)c2c3c(sc2n2c(=S)[nH]nc12)CCC3	83	-1	-5	-2
COc1ccc(Cn2c3nc4ccccc4nc3c3c(=O)n(Cc4ccco4)c(C)nc32)cc1	138	60*[fluorescence artefact?]	75*	/
Cc1ccc2nc(N3CCN(C=O)CC3)nc(-c3ccccc3)c2c1	89	-2	1	-3
COCCNC(=S)NC12CC3CC(CC(C3)C1)C2	108	-18	-6	-3
Cc1c(C(=O)Nc2ccncc2)sc2nc(-c3ccccc3)cn12	214*[fluorescence artefact?]	-4	14	/
Cc1ccc(O)c(C(=O)c2cnc3c(c2)CN(C)C(=O)N3)c1	/	/	/	3
COCCn1c(C)cc(C(=O)COc2nc3ccccc3nc2C)c1C	117	7	9	20*
COCCNC(=O)c1c(N)n(/N=C/c2cccs2)c2nc3ccccc3nc12	30	50	68*	0
Cc1ccc2c(COC(=O)c3n[nH]c4ccccc34)cc(=O)oc2c1	200*	15	16	/
O=S1(=O)N=C(Nc2ccc(N3CCOCC3)cc2)c2ccccc21	80	51*[fluorescence artefact?]	-25	-1
CCN(CC)CC(=O)Nc1ccc(-c2nc3cc(NC(=O)CN(CC)CC)ccc3o2)cc1	83	4	12	/
NC(=O)c1sc2nc3c(c(-c4ccco4)c2c1N)CCC3	48	54*[fluorescence artefact?]	20	-10
Cc1nnc(SCC(=O)NCc2ccco2)n1-c1ccccc1	111	6	4	3
Cn1c(Sc2ccc(Br)cc2)c(C=O)c2ccccc21	/	/	/	-1
